A selection: hits, their analogues and other compounds. The true share with any hit is near 19%.
TDP1 cell noCPT – qHTS for Inhibitors of human tyrosyl-DNA phosphodiesterase 1 (TDP1): qHTS in cells in absence of CPT; DT40 Tdp1-/- hTDP1 cells, no CPT, ATP luminescence, 48 h; Potency, µM (doses to about 46.2 µM), without a hit: top-dose activity change, negative = growth inhibition, usual class: inhibitors; hit rate 15% among 420,000; note: potency is the fitted concentration of half-maximal effect; % is set by controls: 0 for no effect and ±100 for the full control effect; nearly all actives have a fitted effect of over 55% in size
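Compound effects on proliferation are scored in DT40 Tdp1-/-;hTDP1 cells in the absence of CPT. ATP levels (CellTiter-Glo luminescence) are recorded after a ≥48 hr, 37 °C incubation.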
IL1B secr inh – inflammasome signaling inhibition, IL-1 beta readout | hit rate 4.7% among 360,000 | AID 743279 | THP-1 LPS/ATP IL-1B secretion, AlphaLISA, 16 h; hits give low values | activity change, % at 57.5 µM; in the data active = activity change below about -50%; inconclusive = mostly about -30% to -49%; note: % is set by controls: 0 for no effect and ±100 for the full control effect
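Secreted IL-1B measured by AlphaLISA bead assay after 16 h compound exposure of THP-1 cells; compounds (final up to 57.5 uM) added 1 h before LPS (250 ng/mL) and ATP (1.25 mM) stimulation; lower signal means less secretion.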
ASM inhibitor – inhibitors of human secretory acid sphingomyelinase; placental ASM, HMU-PC fluorogenic substrate, 60 min; Potency, µM (titrated, usually from 57.5 µM), without a hit: at the highest dose activity change, negative = inhibition, hits mostly inhibitors; hit rate 0.006% among 340,000; P17405; AID 504937; note: potency is the fitted concentration of half-maximal effect
Target sequence (P17405 47-631 limits assumed): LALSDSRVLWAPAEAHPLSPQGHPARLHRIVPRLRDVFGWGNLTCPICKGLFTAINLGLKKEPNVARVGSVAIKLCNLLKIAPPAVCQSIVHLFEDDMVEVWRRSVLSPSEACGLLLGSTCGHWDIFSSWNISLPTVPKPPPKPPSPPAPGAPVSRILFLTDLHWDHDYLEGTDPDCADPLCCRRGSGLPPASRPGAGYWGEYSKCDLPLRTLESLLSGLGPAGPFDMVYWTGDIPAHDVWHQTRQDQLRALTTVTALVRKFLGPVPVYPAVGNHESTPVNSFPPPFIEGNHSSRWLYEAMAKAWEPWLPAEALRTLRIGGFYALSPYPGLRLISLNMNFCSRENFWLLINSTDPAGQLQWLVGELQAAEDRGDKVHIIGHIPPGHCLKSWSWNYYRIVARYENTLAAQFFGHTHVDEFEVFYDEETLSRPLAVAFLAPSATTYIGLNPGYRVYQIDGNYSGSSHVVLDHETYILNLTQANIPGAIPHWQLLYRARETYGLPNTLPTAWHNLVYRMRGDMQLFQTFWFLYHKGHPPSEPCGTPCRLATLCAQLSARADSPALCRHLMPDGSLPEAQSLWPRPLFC
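Human placenta-derived ASM enzyme was preincubated with compound for 10 minutes at room temperature, then given fluorogenic substrate HMU-PC0 (9 uM final) for 60 minutes at 37 °C; a pH 10 stop preceded fluorescence reading at Ex 386/Em 447 nm.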
HepG2 tox – counter-screen for TGF-b inhibitors: cytotoxicity in HepG2 cells. HepG2 CAGA-GFP viability, ATP luminescence, 18 h. Potency, µM (series often up to 46.1 µM), inactives show at the highest dose activity change, negative = cytotoxicity, usual class: cytotoxic. hit rate 0.76% among 410,000. AID 588856; note: potency is the fitted concentration of half-maximal effect
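HepG2 CAGA-GFP cells (1000/well, DMEM with 1% FBS) received compound, then TGF-beta at 500 pg/mL final, and were incubated 18 hours at 37 degrees C. Viability was read by CellTiter-Glo luminescence. Media-only wells were set as complete cell-killing and DMSO as no toxicity.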
DT40 TDP1 CPT – DT40-hTDP1 cell growth loss with CPT. chicken DT40 Tdp1-/-;hTDP1 cells + 20 nM CPT, ATP luminescence, 48 h. hit rate 12% among 420,000. AID 686979. Potency, µM (titrated, usually from 46.2 µM), inactives show at the highest dose activity change, negative = growth inhibition, most hits filed as inhibitors; note: potency is the fitted concentration of half-maximal effect; % is set by controls: 0 for no effect and ±100 for the full control effect; nearly all actives have a fitted effect of over 55% in size
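Cell growth measured by CellTiter-Glo luminescence after a minimum 48 h, 37 C compound exposure with 20 nM CPT in Tdp1-knockout DT40 cells stably expressing hTDP1, seeded 400/well; qHTS titration format.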
TGFb inhibitor – inhibitors of TGF-b signaling | HepG2 CAGA-GFP TGF-b/SMAD3 reporter, GFP fluorescence, 18 h; TGF-beta stimulated, 500 pg/mL final | Potency, µM (highest dose often 46.1 µM), for the others: top-dose activity, negative = inhibition, most hits filed as inhibitors | hit rate 1.2% among 410,000; note: potency is the fitted concentration of half-maximal effect; % is set by controls: 0 for no effect and ±100 for the full control effect; nearly all actives have a fitted effect of over 65% in size
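HEPG2 CAGA-GFP reporter cells (1000/well, DMEM with 1% FBS) received compounds, then recombinant TGF-beta at 500 pg/mL final for 18 hours at 37 degrees C. Per-cell GFP summed per well was normalised to unstimulated and stimulated DMSO controls before curve fitting.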
* hit, by the source's call. Unless noted, calls come from the whole dose curve; as a rule, active = well fitted curve in the direction sought with a large enough effect; inconclusive = small, poorly fitted or top-dose-only effect, or another doubt; inactive = no such curve, though single readings can be large; an effect the other way counts as inactive or inconclusive.

Results for Cc1ccc(C)c(-c2csc(NC(=O)C3=COCCO3)n2)c1 ?
TDP1 cell noCPT: 16µM*; IL1B secr inh: -10; ASM inhibitor: 0%; HepG2 tox: -2%; DT40 TDP1 CPT: 21µM*; TGFb inhibitor: -17%

Results for C=Cc1ccc(Cn2c(C)c(C(=O)NCc3ccc(C#N)cc3)sc2=O)cc1 ?
TDP1 cell noCPT: 16µM*; IL1B secr inh: inconclusive; HepG2 tox: -6%; DT40 TDP1 CPT: 16µM*; TGFb inhibitor: -26%

What do the screens show for `Cc1c(OC(C)C(=O)NCc2cccnc2)ccc2c3c(c(=O)oc12)CCCC3` (stereo not given)?
TDP1 cell noCPT: inconclusive; IL1B secr inh: -25; ASM inhibitor: 19%; HepG2 tox: -17%; DT40 TDP1 CPT: inconclusive; TGFb inhibitor: -11%

How did O=C(Nc1ccc(-c2nc3ncccc3o2)cc1)c1ccc([N+](=O)[O-])o1 do in these assays?
TDP1 cell noCPT: 3.7µM*; IL1B secr inh: -80*; ASM inhibitor: 12%; HepG2 tox: -22%; DT40 TDP1 CPT: 8.2µM*; TGFb inhibitor: inconclusive

What do the screens show for `Cc1csc(SCC(=O)Nc2nc(-c3ccccc3)cs2)n1`?
TDP1 cell noCPT: inconclusive; IL1B secr inh: -10; ASM inhibitor: -9%; HepG2 tox: 3%; DT40 TDP1 CPT: inconclusive; TGFb inhibitor: 6%

How did O=C(CN(CC1CCCO1)C(=O)CNS(=O)(=O)c1ccc(F)cc1)NCc1ccc(F)cc1 (stereo not given) do in these assays?
TDP1 cell noCPT: 9%; IL1B secr inh: 22; ASM inhibitor: 25%; HepG2 tox: 7%; DT40 TDP1 CPT: 11%; TGFb inhibitor: 1%

Results for CC1CC(=S)Nc2ccccc2N1C(=O)Nc1ccccc1 (stereo not given) ?
TDP1 cell noCPT: -10%; IL1B secr inh: 11; ASM inhibitor: 2%; HepG2 tox: -36%; DT40 TDP1 CPT: 4%; TGFb inhibitor: -2%

Results for COC(=O)C(C(=O)OC)c1ncccc1NS(=O)(=O)c1ccc(C)cc1 ?
TDP1 cell noCPT: -14%; IL1B secr inh: 2; DT40 TDP1 CPT: 8%

How did Cc1cc(C)c(C#N)c(SCC(=O)c2cccs2)n1 do in these assays?
TDP1 cell noCPT: inconclusive; IL1B secr inh: -98*; ASM inhibitor: -8%; HepG2 tox: 0%; DT40 TDP1 CPT: -23%; TGFb inhibitor: 0%

Results for Oc1c(CN2CCCC(C(F)(F)F)C2)cc(Cl)c2ccccc12 (stereo not given) ?
TDP1 cell noCPT: inconclusive; IL1B secr inh: -25; ASM inhibitor: 17%; HepG2 tox: -56%; DT40 TDP1 CPT: 18µM*; TGFb inhibitor: inconclusive

Results for CCCC(C)(C)C(=O)N1CCC1(C)C(=O)NS(=O)(=O)c1ccc(Cl)cc1 (stereo not given) ?
TDP1 cell noCPT: 2%; IL1B secr inh: 33; HepG2 tox: 0%; DT40 TDP1 CPT: -28%; TGFb inhibitor: 10%

How did CNC(=O)c1ccc(CSc2nc3ccncc3n2Cc2ccc(C)cc2)cc1 do in these assays?
TDP1 cell noCPT: inconclusive; HepG2 tox: -42%; DT40 TDP1 CPT: inconclusive; TGFb inhibitor: inconclusive

How did CCCCCn1c(CCCNC(=O)c2ccc(Cl)cc2)nc2ccccc21 do in these assays?
TDP1 cell noCPT: 16µM*; HepG2 tox: -17%; DT40 TDP1 CPT: inconclusive; TGFb inhibitor: inconclusive

How did COc1ccc(/C=N/NC(=O)c2cccc([N+](=O)[O-])c2)cc1OS(=O)(=O)c1ccccc1 do in these assays?
TDP1 cell noCPT: 16µM*; IL1B secr inh: -19; ASM inhibitor: -8%; HepG2 tox: -7%; DT40 TDP1 CPT: inconclusive; TGFb inhibitor: -2%

What do the screens show for `CCOC(=O)C(Sc1cc(-c2ccccc2)nc2ncnn12)C(C)=O` (stereo not given)?
TDP1 cell noCPT: 18µM*; IL1B secr inh: -19; ASM inhibitor: -1%; HepG2 tox: -55%; DT40 TDP1 CPT: inconclusive; TGFb inhibitor: 0%

Results for CCCNC(=O)C1(C)CCCN(C(=O)c2c(C)noc2C)C1 (stereo not given) ?
TDP1 cell noCPT: 11%; IL1B secr inh: -5; HepG2 tox: 5%; DT40 TDP1 CPT: 18%; TGFb inhibitor: 4%

How did OC(CN1CCCCC1)Cn1c2ccc(Cl)cc2c2cc(Cl)ccc21 (stereo not given) do in these assays?
TDP1 cell noCPT: 15µM*; ASM inhibitor: -14%; HepG2 tox: -111%; DT40 TDP1 CPT: inconclusive; TGFb inhibitor: inconclusive

Results for CC1(C)C2CCC1(C)C(NCC(O)COc1ccc(C#N)cc1)C2 (stereo not given) ?
TDP1 cell noCPT: -19%; IL1B secr inh: -23; ASM inhibitor: 2%; HepG2 tox: 2%; DT40 TDP1 CPT: -25%; TGFb inhibitor: -2%

How did Cc1c(C)n(Cc2ccccc2)c2ncnc(Cl)c12 do in these assays?
TDP1 cell noCPT: 3.7µM*; IL1B secr inh: -8; ASM inhibitor: -7%; HepG2 tox: -47%; DT40 TDP1 CPT: 15µM*; TGFb inhibitor: -13%

How did COc1ccccc1OCC(=O)N1CCCC(Nc2cccc(F)c2)C1 (stereo not given) do in these assays?
TDP1 cell noCPT: 6%; IL1B secr inh: inactive; ASM inhibitor: 3%; HepG2 tox: -15%; DT40 TDP1 CPT: 11%; TGFb inhibitor: 3%

What do the screens show for `CCCn1c(C2CCCN2c2nc(-c3cccc(Br)c3)cs2)nc2cc(Cl)c(Cl)cc21` (stereo not given)?
TDP1 cell noCPT: 18µM*; IL1B secr inh: -6; ASM inhibitor: -11%; HepG2 tox: -19%; DT40 TDP1 CPT: inconclusive; TGFb inhibitor: -18%

What do the screens show for `CCOc1cccc2sc(N3CCN(C(=O)c4ccc5c(c4)CCCC5)CC3)nc12`?
TDP1 cell noCPT: 13µM*; HepG2 tox: -30%; DT40 TDP1 CPT: 18µM*; TGFb inhibitor: inconclusive

How did CS(=O)(=O)Nc1cccc(NC(=O)c2ccc(-c3ccc(F)c(F)c3)c3ccoc23)c1 do in these assays?
TDP1 cell noCPT: inconclusive; IL1B secr inh: inconclusive; HepG2 tox: -28%; DT40 TDP1 CPT: inconclusive; TGFb inhibitor: inconclusive

How did COc1ccccc1CNc1nc(-c2ccccc2CN(C)C)nc2ccccc12 do in these assays?
TDP1 cell noCPT: 6.5µM*; DT40 TDP1 CPT: 12µM*

Source: PubChem BioAssay
